Mito fusion yeast: blocks mitochondrial division or promotes mitochondrial fusion; S. cerevisiae fusion-defective mutant growth rescue, CellTiterGlo 48 h; Potency, µM (top dose mostly 46.1 µM), for inactives: at the top dose growth rescue (activation), usual class: activators; 320,000 tested, 0.23% active; AID 485298; further: % of control where 0% means no effect; nearly all actives have a fitted effect of over 45% in size
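Temperature-sensitive fusion-defective S. cerevisiae (e.g. fzo1-1, mgm1-5) were grown with compound in YPEG medium (3% ethanol, 3% glycerol) for 48 hours at 37C. Growth rescue was measured as viability by CellTiterGlo luminescence after 10 minutes at ambient.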
PLK1 PBD block: PLK1 (human) polo-box domain binding inhibition; P53350; Plk1 PBD binding of FITC phosphopeptide, fluorescence polarization; Potency, µM, without a hit: max response, negative = inhibition, actives largely listed as inhibitors; 360,000 tested, 2.8% active; further: series mostly up to about 57 µM; on the % scale 0 is the no-effect control and ±100 the full control effect; nearly all actives have a fitted effect of over 65% in size
GLS inhibitor: glutaminase GLS (human) inhibition; Potency, µM (series often up to 45.5 µM), without a hit: top-dose activity change, negative = inhibition, hits mostly inhibitors; O94925; 410,000 tested, 0.21% active; GLS enzymatic activity, qHTS titration; further: on the % scale 0 is the no-effect control and ±100 the full control effect
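Enzyme dispensed in phosphate buffer (45 mM, pH 8.2, 0.02% Tween-20), compounds pinned in, then 1 mM L-glutamine solution and the glutamate oxidase–HRP–Amplex Red mix added; fluorescence read immediately and again after 30 min at room temperature.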
PKM2 activator: increases activity of human pyruvate kinase M2; P14618; 260,000 tested, 0.34% active; purified PKM2, Kinase-Glo ATP luminescence, activation; response scale: 0% is enzyme alone, no compound; Potency, µM (top dose mostly 57.5 µM), for the others: at the highest dose activation, hits mostly activators; further: on the % scale 0 is the no-effect control and ±100 the full control effect; nearly all actives have a fitted effect of over 55% in size
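Kinase-Glo luminescence reports ATP generated from ADP (0.1 mM) and PEP (0.5 mM) by purified hPK-M2 after 1 h at room temperature, pH 7.2 imidazole buffer; intermediate enzyme activity allows detecting inhibitors and activators.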
GCN5L2 inh: inhibitors of human GCN5L2 histone acetyltransferase | Potency, µM (top dose mostly 58.9 µM), for the others: at the top dose activity change, negative = inhibition, most hits filed as inhibitors | AID 504327 | 390,000 tested, 0.21% active | Q92830 | GCN5L2 HAT assay, ThioGlo1 CoA-SH fluorescence; further: on the % scale 0 is the no-effect control and ±100 the full control effect
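Free CoA generated was detected with ThioGlo1 (50uM) fluorescence at Ex340nm/Em540nm, read immediately and after 20 min at room temperature. Enzyme, 20 nM in HEPES pH 7.5 buffer, saw compounds 15 min before adding 75uM H3(1-25) peptide and 70uM acetyl-CoA.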
VDR inhibitor: inhibitors of human vitamin D receptor; Potency, µM, for the others: max response, negative = inhibition, hits mostly inhibitors; 400,000 tested, 0.93% active; P11473; VDR-SRC2-3 peptide fluorescence polarization, 2 h; further: on the % scale 0 is the no-effect control and ±100 the full control effect
Target sequence (P11473 whole entry, looked up): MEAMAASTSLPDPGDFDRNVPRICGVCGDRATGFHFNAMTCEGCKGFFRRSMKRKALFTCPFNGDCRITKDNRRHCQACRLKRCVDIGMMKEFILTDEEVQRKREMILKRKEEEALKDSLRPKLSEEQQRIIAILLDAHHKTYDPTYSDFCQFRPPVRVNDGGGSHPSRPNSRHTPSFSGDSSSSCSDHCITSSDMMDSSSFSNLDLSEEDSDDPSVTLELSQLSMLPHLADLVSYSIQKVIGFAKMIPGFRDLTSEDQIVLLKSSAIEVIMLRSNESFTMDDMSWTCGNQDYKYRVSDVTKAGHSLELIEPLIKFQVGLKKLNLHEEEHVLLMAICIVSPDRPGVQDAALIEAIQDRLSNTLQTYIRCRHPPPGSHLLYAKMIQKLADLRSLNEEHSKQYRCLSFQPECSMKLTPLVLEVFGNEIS
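Compounds are added to VDR with labelled SRC2-3 coactivator peptide and held 2 h at room temperature. Inhibition of the VDR–peptide interaction is then read as a change in fluorescence polarization.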
* = called active by the depositor; ? = inconclusive; nt = no result shown; ! = not active in a repeat; [ ] = dose if it differs, or a comment. In the library only some 3.4% were active in any assay of this set; here they are far more common. The call rests on the fitted dose curve; in most records, active means well fitted curve in the direction sought with a large enough effect; inconclusive means small, poorly fitted or top-dose-only effect, or another doubt; inactive means no such curve, though single readings can be large; an effect the other way counts as inactive or inconclusive. Potency means the concentration at half of the fitted maximal effect.

SMILES	Mito fusion yeast	PLK1 PBD block	GLS inhibitor	PKM2 activator	GCN5L2 inh	VDR inhibitor
CCCCC/C=C\C/C=C\C/C=C\C/C=C\CCCC(=O)NCCO	nt	nt	nt	nt	-5%	71µM*!
COc1ccc(OCc2nnc(SCC(=O)NCC3CCCO3)n2N)cc1 (centres undefined)	nt	17µM*	13%	nt	-5%	?
CC(=O)C(O)C(c1ccccc1)c1c(O)c2ccccc2oc1=O (centres undefined)	nt	nt	nt	nt	-18%	4%
NC1CCCCC1N (centres undefined)	nt	nt	nt	nt	20%	-1%
CC(C)C[C@H]1C(=O)N2CCC[C@H]2[C@]2(O)O[C@](NC(=O)[C@@H]3C=C4c5cccc6[nH]cc(c56)C[C@H]4N(C)C3)(C(C)C)C(=O)N12	-3%	?	-2%	nt	-27%	79µM*
CCOP(=O)(/C=C(\Cl)c1ccccc1)C(O)c1ccc(F)cc1 (centres undefined)	11%	21µM*	0%	nt	-14%	?
CCCCOc1ccc(C(C)=O)cc1Cc1c(O)[nH]c(=S)[nH]c1=O	0%	?	2%	0%	?	?
COc1ccc(S(=O)(=O)N2CCOCC2)cc1NC(=O)COC(=O)Cc1ccccc1	nt	-11%	1%	nt	-4%	13%
O=C1NC(=O)C(=Cc2ccc(OCCOc3ccc([N+](=O)[O-])cc3)cc2)C(=O)N1	-4%	2.7µM*	?	24%	-20%	50µM*
CC(=O)N1CCN(c2ccc(OC[C@@H]3CO[C@@](Cn4ccnc4)(c4ccc(Cl)cc4Cl)O3)cc2)CC1	nt	nt	1%	nt	-3%	12%
Nc1ccccc1	nt	nt	-1%	nt	nt	nt
COc1ccc(N2C(=O)NC(=O)/C(=C/c3cccc(OC(=O)c4cccs4)c3)C2=O)cc1Cl	-3%	19µM*	9%	12%	?	?
CCCCC/C=C\C/C=C\CCCCCCCCCC(=O)NCCO	nt	nt	nt	nt	nt	-13%
CN1C[C@H](C(=O)N[C@]2(C)O[C@@]3(O)[C@@H]4CCCN4C(=O)[C@H](Cc4ccccc4)N3C2=O)C=C2c3cccc4[nH]cc(c34)C[C@H]21	nt	nt	18%	nt	?	14µM*
COC(=O)OCC12CCC(O1)C1(C)C(=O)OCC21 (centres undefined)	0%	24µM*	?	-4%	0%	?
O=C1NC(=O)C(Nc2ccc(Cl)c(Cl)c2)C(=O)N1	nt	-29%	18%	nt	nt	40µM*
CCCCCn1c(Sc2ccccc2)nc2c1c(=O)[nH]c(=O)n2C	12%	30µM*	22%	-4%	0%	?
CCOP(=O)(OCC)C(O)c1ccccc1 (centres undefined)	0%	-4%	-1%	0%	0%	-7%
CC(C)C[C@H]1C(=O)N2CCC[C@@H]2[C@]2(O)O[C@](NC(=O)[C@H]3C=C4c5cccc6[nH]c(Br)c(c56)C[C@H]4N(C)C3)(C(C)C)C(=O)N12	nt	nt	nt	nt	6%[21.4 µM]	-13%
Cc1ccccc1-n1c(C)cc(/C=C2/C(=O)NC(=O)N(Cc3ccco3)C2=O)c1C	-3%	-21%	7%	4%	-5%	-5%
CCNc1cc(N2CCN(C)CC2)ccc1[N+](=O)[O-]	3%	3%	-10%	-1%	-8%	1%
CCOP(=O)(OCC)C(=Cc1cc(C(C)(C)C)c(O)c(C(C)(C)C)c1)P(=O)(OCC)OCC	nt	nt	nt	nt	23%	?
